In the library only some 2.8% were active in any assay of this set; here they are far more common.
GLP-1R inv ag: inverse agonists of human GLP-1 receptor; P43220; HEK293 GLP-1R CRE-luciferase, luminescence, 24 h; GLP-1R form is constitutively active; Potency, µM (doses to about 38.3 µM), for the others: at the highest dose activity change, negative = inhibition, most hits filed as inhibitors; actives 1.6% (n = 410,000); further: potency means the concentration at half of the fitted maximal effect; on the % scale 0 is the no-effect control and ±100 the full control effect; nearly all actives have a fitted effect of over 55% in size
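Inverse agonism was detected as reduced cAMP-driven luciferase luminescence after 24 h compound treatment. The cells were HEK293 clones expressing constitutively active human GLP-1R with the reporter. Reporter-only and GPR119 cell lines served as counterscreen controls.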
HEK293 tox: cytotoxic in the GLP-1 receptor inverse agonist counter-screen; actives 0.13% (n = 410,000); HEK293 cAMP-luciferase reporter cells, luminescence, 24 h; AID 624418; Potency, µM (highest dose often 38.3 µM), for inactives: at the top dose activity change, negative = inhibition, hits mostly inhibitors;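 further: loss of luciferase light is scored as toxicity; potency means the concentration at half of the fitted maximal effect; on the % scale 0 is the no-effect control and ±100 the full control effect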
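Step one: seed cells (200 cells/uL, DMEM with 10% Nu serum, 1% pen-strep). Step two: 12-hour incubation at 37 deg C. Step three: pin 23 nL compound, incubate 24 hr. Step four: add luciferase reagent, read luminescence 12 min later.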
GLS inh: blocks human kidney-isoform glutaminase activity; O94925; GLS enzymatic activity, qHTS titration; Potency, µM (doses to about 45.5 µM), without a hit: at the highest dose activity change, negative = inhibition, actives largely listed as inhibitors; actives 0.21% (n = 410,000); further: potency means the concentration at half of the fitted maximal effect; on the % scale 0 is the no-effect control and ±100 the full control effect
Target sequence (O94925 whole entry, looked up, canonical isoform): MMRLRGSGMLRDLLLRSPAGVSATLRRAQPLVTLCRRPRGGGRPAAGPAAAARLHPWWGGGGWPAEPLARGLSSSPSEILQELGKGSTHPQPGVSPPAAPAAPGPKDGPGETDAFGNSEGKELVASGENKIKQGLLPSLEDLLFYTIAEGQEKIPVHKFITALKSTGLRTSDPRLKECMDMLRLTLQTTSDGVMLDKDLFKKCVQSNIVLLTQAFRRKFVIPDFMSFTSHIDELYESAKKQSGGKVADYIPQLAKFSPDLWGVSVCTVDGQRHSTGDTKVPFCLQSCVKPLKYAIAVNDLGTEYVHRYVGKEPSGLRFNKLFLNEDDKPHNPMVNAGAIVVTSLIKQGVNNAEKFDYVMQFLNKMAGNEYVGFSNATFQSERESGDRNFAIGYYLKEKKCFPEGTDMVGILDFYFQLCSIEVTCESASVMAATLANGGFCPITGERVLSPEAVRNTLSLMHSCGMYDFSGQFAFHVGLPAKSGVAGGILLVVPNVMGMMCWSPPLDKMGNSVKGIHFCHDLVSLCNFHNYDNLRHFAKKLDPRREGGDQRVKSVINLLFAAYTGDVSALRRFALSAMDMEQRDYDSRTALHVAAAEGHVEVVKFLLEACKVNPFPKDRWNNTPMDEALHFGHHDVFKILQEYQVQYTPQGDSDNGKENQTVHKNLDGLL
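hKGA; 45 mM KH2PO4 pH 8.2 + 0.02% Tween-20; cpd via pin tool; 1 mM Gln soln; GluOx/HRP/Amplex Red; RT 30 min; fluor. t0 & final.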
KCNH2 WT inh: inhibitors of human wildtype KCNH2 potassium channel | U2OS, BacMam KCNH2, thallium flux FluxOr; stronger effect = lower value | activity change, % at 1.84 µM | actives 0.37% (n = 340,000);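 active means maximum activity change below -70%; inconclusive means maximum activity change between -70% and -50%; inactive means maximum activity change above -50%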; further: on the % scale 0 is the no-effect control and ±100 the full control effect
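U2OS cells were transduced with wild-type KCNH2 virus (2.03 x 10^8 / mL) for 4 h at room temperature, then cultured overnight at 37 C. Thallium flux was read with FluxOr dye. Rate constants were normalized to DMSO controls.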
KCNH2 3.1 inh: inhibitors of human KCNH2 3.1 potassium channel isoform | U2OS KCNH2 3.1, thallium flux FluxOr; stronger effect = lower value | actives 0.95% (n = 340,000) | activity change, % (tested at about 1.8 µM);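 active means maximum activity change below -70%; inconclusive means maximum activity change from -70% to -50%; inactive means maximum activity change above -50%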;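 further: thallium influx rate constant from kinetic fluorescence after stimulation buffer; on the % scale 0 is the no-effect control and ±100 the full control effect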
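We transduce U2OS cells with the mutant 3.1 virus, culture them overnight, load FluxOr with Red40 quencher for 45 min, then add stimulation buffer and read kinetically for 2 min to derive a normalized rate constant.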
GLP1R ag: activates the human GLP-1 receptor; AID 624172; P43220; HEK293 GLP-1R CRE-luciferase, luminescence, 4-6 h; cells express a hypersensitive GLP-1R form; actives 0.007% (n = 380,000); Potency, µM (series often up to 45.6 µM), for inactives: at the highest dose activation, hits mostly activators; further: potency means the concentration at half of the fitted maximal effect; % of control where 0% means no effect
Starred values were filed as active, the others as inactive; ? = inconclusive; / = no result shown; [ ] = another dose, or the depositor's remark. Unless noted, the call rests on the fitted dose curve; in most records, active means well fitted curve in the direction sought with a large enough effect; inconclusive means small, poorly fitted or top-dose-only effect, or another doubt; inactive means no such curve, though single readings can be large; an effect the other way counts as inactive or inconclusive.

SMILES	GLP-1R inv ag	HEK293 tox	GLS inh	KCNH2 WT inh	KCNH2 3.1 inh	GLP1R ag
O=S1(=O)N=C(Nc2nc3c(s2)CCCC3)c2ccccc21	4.5µM*	?	2%	-2	6	-33%
CCN(CC)C(=O)C1=C(C)N(Cc2ccc(F)cc2)C(=O)C(CC(=O)NC(c2ccccc2)c2ccccc2)C1 (centres undefined)	11µM*	-27%	-1%	10	-23	4%
CCOc1ccccc1N1CCN(CC(O)COCc2cccs2)CC1 (centres undefined)	?	1%	26%	14	-28	3%
CCN(C(=O)CN(C)S(=O)(=O)c1ccc2c(c1)n(C)c(=O)c(=O)n2C)c1cccc(C)c1	20%	1%	3%	/	/	/
O=C(CSCc1ccc(Cl)cc1)NCc1ccc2c(c1)OCO2	8.9µM*	-3%	-11%	-10	1	-7%
CCCCCCCCN1C(=O)[C@H](CC(=O)NCc2ccc(OC)c(OC)c2)C[C@@]2(C(=O)OCC)CCCC=C12	10µM*	?	-4%	/	/	4%
CCOC(=O)CSc1nc2ccccc2c(=O)n1CCc1ccc(OC)c(OC)c1	-2%	28%	-10%	/	/	/
CCOCCc1nn2c(=O)cc(COC(=O)CNC(=O)c3cccc(C)c3)nc2s1	18%	6%	1%	/	/	/
O=C(/C(=C(\O)c1ccccc1)c1nc2ccccc2[nH]1)c1ccccc1	10µM*	?	-5%	-12	-13	10%
O=C(NC1c2ccccc2Oc2ccccc21)c1ccc([N+](=O)[O-])cc1	2%	-6%	3%	?	-100*	8%
CCN1CCN(c2ncc3c(n2)CCN(Cc2ccc(OC(C)C)cc2)C3)CC1	10µM*	-7%	6%	/	/	/
CC12C=CC(=O)C=C1CCC1C2C(O)CC2(C)C1CCC2(O)C(=O)COC(=O)CCC(=O)O (centres undefined)	/	/	-5%	/	/	-2%
N#CCC(=O)N1CC2(CC(c3cccc(NC(=O)COc4ccc(Cl)cc4)c3)=NO2)C[C@@H]1C(N)=O (some centres undefined)	7%	11%	-6%	-8	8	-3%
Cc1ccc(-c2cc(-c3ccc(C)cc3O)[nH]n2)cc1	?	-9%	6%	-2	-24	-2%
COc1ccc(CNc2nc3c(-c4ccc(C)cc4)nnn3c3ccccc23)cc1	9%	2%	6%	/	/	0%
O=[N+]([O-])c1cc(-c2nc(-c3cccnc3)no2)ccc1NCc1ccccc1	15%	7%	-13%	/	/	/
O=c1c2cc(F)ccc2sn1-c1ccccc1	7%	-8%	7.1µM*	22	0	7%
O=C(Cc1ccc(Br)cc1)N1CCN(c2ccccc2O)CC1	11µM*	-21%	22%	-1	-5	1%
CCN1CC(CN(C)Cc2cn(-c3cccc(C)c3)nc2-c2cccc(F)c2)CC1=O (centres undefined)	10µM*	-19%	1%	18	3	?
O=C(CN1C(=O)NC2(CCCC2)C1=O)N1CCN(c2ccccc2O)CC1	8%	-3%	3.2µM*	-10	3	5%
Cc1noc(C)c1COc1ccc(C(=O)Nc2nnc(CC(C)C)s2)cc1	2%	-18%	-7%	35	-10	-1%
COc1cccc(NC(=O)CSc2nnc3scc(-c4ccc(Cl)cc4)n23)c1	5%	2%	-1%	/	/	/
Cc1ccc(CNC(=O)C2CCN(S(=O)(=O)c3ccc4c(c3)oc(=O)n4C)CC2)cc1	-8%	-3%	1%	/	/	-1%
CCCCNC(=S)Nc1ccccc1Cc1ccccc1	11µM*	?	-15%	7	-5	7%
CCN(CC)c1cc2c(cc1F)c(=O)c(S(=O)(=O)c1ccc(OC)cc1)cn2CC	10%	0%	0%	/	/	/
SMILES	GLP-1R inv ag	HEK293 tox	GLS inh	KCNH2 WT inh	KCNH2 3.1 inh	GLP1R ag
Cc1cc(C)cc(C(O)c2ncc(-c3ccc(Cl)cc3)[nH]2)c1 (centres undefined)	13µM*	0%	5%	/	/	6%
Cc1cc(C(C)(C)C)ccc1OCCOCCN1CCCC1	13µM*	6%	29%	35	-2	2%
Cc1cccc(NC(=O)c2cc(-c3ccc(C)s3)nc3ccccc23)n1	10µM*	-4%	1%	-1	0	-14%
CN1CCN(c2ccc(NC(=O)COc3ccccc3)cc2Cl)CC1	?	-10%	2%	22	-33	3%
Cc1cccc(OCc2nc(CC(=O)Nc3ccc(C)cc3C)cs2)c1	?	-6%	-10%	/	/	/
O=C(Oc1cccc2cccnc12)c1cccc([N+](=O)[O-])c1	?	?	-4%	2	-12	0%
CSc1nc2sc3c(c2c(=O)n1CC(C)C)CC(C)(C)OC3	?	5%	3%	2	1	1%
CCC(=O)Nc1ccc(NC(=O)CSc2nnnn2-c2ccc(OC)cc2)cc1	-3%	-12%	-2%	0	7	2%
CC(C)CCN(Cc1ccco1)C(=O)c1cc2c(s1)-c1ccccc1OC2	?	2%	4%	/	/	-2%
COc1ccc(CCNC(=O)C(C)n2c(=O)cc(-c3ccccc3)c3c(C)nn(C)c32)cc1OC (centres undefined)	12%	0%	-10%	/	/	/
CCc1nnc(NC(=O)CCC(=O)N2CCN(Cc3ccc(F)cc3)CC2)s1	3%	2%	12%	0	-8	1%
Cc1ccc2nc(SCC3CCCCO3)[nH]c2c1 (centres undefined)	3.5µM*	7%	5%	-7	9	2%
COc1ccc(/C=C2/CSC/C(=C/c3ccc(OC)c(OC)c3)C2=O)cc1OC	5µM*	-35%	2%	-4	1	9%
CCOC(=O)c1sc2nc(C)nc(NC3CCC(O)CC3)c2c1C (centres undefined)	-11%	11%	-16%	0	5	7%
Cc1ccc(C)c(NC(=O)C(Cc2ccccc2)n2cccc2)c1 (centres undefined)	10µM*	-8%	6%	/	/	/
NC(=O)c1ccc(N2CCN(c3ccc(O)cc3)CC2)c([N+](=O)[O-])c1	-23%	-24%	13µM*	-2	-11	9%
NC(=S)NN=Cc1nccc2c(C(F)(F)F)cccc12	1.3µM*	?	3%	0	15	3%

Bioassay records deposited in PubChem BioAssay by National Center for Advancing Translational Sciences (NCATS).
